This is part of a sample that, as a whole, favours compounds with a hit. Of some 79,000 tested, about 15% had one in any assay. Calls of active or inactive are those of the source. No stated cut-off is given here; in the data, active means growth inhibition above about 70%; inactive means the rest.
Experiments:
[1] = NCI Yeast Anticancer Drug Screen. Data for the wt1 strain (AID 149);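 further: 0% = growth of vehicle-treated wt1 cultures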; conditions: S. cerevisiae wt1 strain (SPY 50644) growth inhibition, active compounds read high
Method in brief: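 wt1 yeast, compound-treated; % growth inhibition vs vehicle control.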

[2] = NCI Yeast Anticancer Drug Screen. Data for the rad50EPP+ strain (AID 151);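 further: 0% = growth of vehicle-treated control cultures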; conditions: S. cerevisiae rad50 mutant strain, active compounds read high
Method in brief: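 Read-out is yeast growth inhibition relative to vehicle; cells used were the rad50EPP+ strain.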

[3] = NCI Yeast Anticancer Drug Screen. Data for the mgt1 strain (AID 153); conditions: S. cerevisiae mgt1 mutant growth inhibition, active compounds read high
Method in brief: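 Measured: inhibition of mgt1 yeast growth by compound, normalized to vehicle-treated cultures.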

[4] = NCI Yeast Anticancer Drug Screen. Data for the rad50 strain (AID 155);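 further: 0% = growth of vehicle-only cultures of the same strain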; conditions: S. cerevisiae rad50 strain growth inhibition, active compounds read high
Method in brief: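 Genetically altered yeast (DNA repair pathway); compound treatment; growth inhibition vs vehicle ctrl.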

[5] = NCI Yeast Anticancer Drug Screen. Data for the mec2-1 strain (AID 157); conditions: S. cerevisiae mec2-1 strain, active compounds read high
Method in brief: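 Using mec2-1 yeast: add compound, measure growth, express inhibition versus vehicle-treated cultures.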

[6] = NCI Yeast Anticancer Drug Screen. Data for the rad14 strain (AID 159);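 further: 0% = growth of vehicle-treated control cultures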; conditions: S. cerevisiae rad14 strain growth inhibition, active compounds read high
Method in brief: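 Test compounds were applied to a repair-deficient yeast strain. Its growth was then compared with that of cultures given vehicle alone, and inhibition was expressed relative to those controls.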

[7] = NCI Yeast Anticancer Drug Screen. Data for the sgs1 mgt1 strain (AID 161);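 further: 0% = growth of cultures given vehicle only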; conditions: S. cerevisiae sgs1 mgt1 strain, active compounds read high
Method in brief: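 Growth of a repair-deficient yeast mutant was monitored after compound treatment and expressed as inhibition relative to vehicle-treated cultures.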

[8] = NCI Yeast Anticancer Drug Screen. Data for the CLN2oe strain (AID 163);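 further: 0% = growth of vehicle-only control cultures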; conditions: S. cerevisiae CLN2oe strain, active compounds read high
Method in brief: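 Whole-cell yeast growth assay. A strain engineered for altered cell-cycle control received compound, and inhibition relative to vehicle-treated cultures was recorded.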

[9] = NCI Yeast Anticancer Drug Screen. Data for the cln2 rad14 strain (AID 165);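 further: 0% = growth equal to vehicle treated cultures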; conditions: S. cerevisiae cln2 rad14 strain, active compounds read high
Method in brief: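 Yeast strain cln2 rad14, bearing defects in cell cycle control and DNA repair, serves as the test system; values reflect growth inhibition compared with vehicle.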

[10] = NCI Yeast Anticancer Drug Screen. Data for the bub3 strain (AID 167); conditions: S. cerevisiae bub3 mutant strain, active compounds read high
Method in brief: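 Yeast carrying a defined mutation is treated with each compound, and growth is compared with that of vehicle-exposed cells to give inhibition.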

[11] = NCI Yeast Anticancer Drug Screen. Data for the wt2 strain (AID 169);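 further: 0% = growth of vehicle-treated yeast cultures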; conditions: S. cerevisiae wt2 strain growth inhibition, active compounds read high
Method in brief: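 Treated yeast vs. vehicle-treated yeast: growth inhibition determined.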

[12] = NCI Yeast Anticancer Drug Screen. Data for the mlh1 strain (AID 171);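 further: 0% = growth of vehicle-treated control cultures of the same strain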; conditions: S. cerevisiae mlh1 strain growth inhibition, active compounds read high
Method in brief: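 A yeast strain with a defined genetic lesion serves as the test organism. Cultures receive compound or vehicle, and growth is measured.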

[13] = NCI Yeast Anticancer Drug Screen. Data for the sgs1 strain (AID 173);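 further: 0% = growth of vehicle-only control cultures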; conditions: S. cerevisiae sgs1 mutant, active compounds read high
Method in brief: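 A genetically defined yeast mutant is incubated with the test compound, and its growth is compared to that of the same strain given vehicle.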

[14] = NCI Yeast Anticancer Drug Screen. Data for the mlh1 rad18 strain (AID 175); conditions: S. cerevisiae mlh1 rad18 strain growth inhibition, active compounds read high
Method in brief: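 Steps: expose repair-defective yeast to compound; measure growth; express inhibition against vehicle-treated controls.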

[15] = NCI Yeast Anticancer Drug Screen. Data for the rad18 strain (AID 177); conditions: S. cerevisiae rad18 mutant growth inhibition, active compounds read high
Method in brief: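 Measured value is growth inhibition of a yeast strain bearing a DNA repair alteration, referenced to vehicle-treated cells.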

[16] = at 5.0 µM (retest, dose inferred, filed as 0.5)
[17] = at 50.0 µM (retest, dose inferred, filed as 5.0)

Measured: growth inhibition

CCOc1ccc2nc3ccccc3c(N)c2c1
active: [1]; at 33.0 µM 83% | [1]; at 100.0 µM 94% | [2]; at 100.0 µM 90% | [3]; at 33.0 µM 83% | [3]; at 100.0 µM 94% | [4]; at 33.0 µM 89% | [4]; [17] 81% | [4]; at 50.0 µM 91.2% | [4]; at 100.0 µM 97% | [5]; at 33.0 µM 80% | [5]; [17] 82% | [5]; at 50.0 µM 83.7% | [5]; at 100.0 µM 97% | [6]; at 33.0 µM 87% | [6]; at 100.0 µM 92% | [7]; [17] 86% | [7]; at 50.0 µM 81.2% | [8]; at 100.0 µM 92% | [9]; [17] 84% | [9]; at 50.0 µM 86.2% | [10]; at 33.0 µM 78% | [10]; [17] 84% | [10]; at 50.0 µM 87.1% | [10]; at 100.0 µM 90% | [11]; at 33.0 µM 89% | [11]; at 100.0 µM 98% | [12]; at 33.0 µM 90% | [12]; at 100.0 µM 98% | [13]; at 33.0 µM 88% | [13]; at 100.0 µM 97% | [14]; [17] 82% | [14]; at 50.0 µM 89.5% | [15]; at 33.0 µM 83% | [15]; at 100.0 µM 97%
inactive: [1]; at 1.2 µM 7% | [1]; at 3.7 µM 13% | [1]; at 11.0 µM 37% | [2]; at 1.2 µM 2% | [2]; at 3.7 µM 4% | [2]; at 11.0 µM 21% | [2]; at 33.0 µM 59% | [3]; at 1.2 µM 0% | [3]; at 3.7 µM 9% | [3]; at 11.0 µM 35% | [4]; at 1.2 µM 7% | [4]; at 3.7 µM 21% | [4]; [16] 0% | [4]; at 11.0 µM 50% | [5]; at 1.2 µM 5% | [5]; at 3.7 µM 4% | [5]; [16] 21% | [5]; at 11.0 µM 19% | [6]; at 1.2 µM 4% | [6]; at 3.7 µM 23% | [6]; at 11.0 µM 50% | [7]; [16] 32% | [8]; at 1.2 µM 7% | [8]; at 3.7 µM 16% | [8]; at 11.0 µM 33% | [8]; at 33.0 µM 68% | [9]; [16] 46% | [10]; at 1.2 µM -20% | [10]; at 3.7 µM -2% | [10]; [16] 14% | [10]; at 11.0 µM 16% | [11]; at 1.2 µM 7% | [11]; at 3.7 µM 18% | [11]; at 11.0 µM 49% | [12]; at 1.2 µM 7% | [12]; at 3.7 µM 8% | [12]; at 11.0 µM 47% | [13]; at 1.2 µM 10% | [13]; at 3.7 µM 24% | [13]; at 11.0 µM 51% | [14]; [16] 10% | [15]; at 1.2 µM 4% | [15]; at 3.7 µM 8% | [15]; at 11.0 µM 30%

O=S(=O)(c1ccccc1)N1CN2CN(C1)CN(S(=O)(=O)c1ccccc1)C2
inactive: [1]; at 1.2 µM -3% | [1]; at 3.7 µM 14% | [1]; at 11.0 µM 17% | [1]; at 33.0 µM 11% | [1]; at 100.0 µM 16% | [2]; at 1.2 µM -18% | [2]; at 3.7 µM -15% | [2]; at 11.0 µM -15% | [2]; at 33.0 µM -12% | [2]; at 100.0 µM -10% | [3]; at 1.2 µM 0% | [3]; at 3.7 µM 7% | [3]; at 11.0 µM 5% | [3]; at 33.0 µM 7% | [3]; at 100.0 µM 6% | [4]; at 1.2 µM -4% | [4]; at 3.7 µM -7% | [4]; [16] 24% | [4]; at 11.0 µM -10% | [4]; at 33.0 µM -12% | [4]; [17] 38% | [4]; at 50.0 µM -11.5% | [4]; at 100.0 µM -11% | [5]; at 1.2 µM -2% | [5]; at 3.7 µM -6% | [5]; [16] 26% | [5]; at 11.0 µM -19% | [5]; at 33.0 µM 0% | [5]; at 50.0 µM -28%
active: [5]; [17] 79%
